Records with an inconclusive call do not appear. Calls of active or inactive are those of the source. Calls come from the whole dose curve; as a rule, active = well fitted inhibition curve with a large enough effect; inconclusive = small, poorly fitted or top-dose-only effect; inactive = flat fitted curve, though single readings scatter.
Experiments:
[1] = qHTS profiling for inhibitors of Plasmodium falciparum proliferation (AID 504749);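 note: 0% = DMSO vehicle and full inhibition = artemisinin control; nearly all actives have a fitted effect of over 60% in size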; settings: P. falciparum in erythrocytes, SYBR Green DNA, 72 h
Method in brief: (§1)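 In a 72 h erythrocytic culture (37 C, humidified, 5% CO2) at 2.5% hematocrit and 0.3% starting parasitemia, compounds were tested; SYBR Green I in detergent lysis buffer stained parasite DNA overnight.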

3D7 = experiment: as above; settings: P. falciparum in erythrocytes, SYBR Green DNA, 72 h; series mostly up to 28.7 µM
Method in brief: as §1

7G8 = experiment: as above; settings: P. falciparum in erythrocytes, SYBR Green DNA, 72 h; series mostly up to 28.7 µM
Method in brief: as §1

AA1029 = experiment: as above; settings: P. falciparum in erythrocytes, SYBR Green DNA, 72 h; series mostly up to 28.7 µM
Method in brief: as §1

AS120 = experiment: as above; settings: P. falciparum in erythrocytes, SYBR Green DNA, 72 h; series mostly up to 28.7 µM
Method in brief: as §1

ATS189 = experiment: as above; settings: P. falciparum in erythrocytes, SYBR Green DNA, 72 h; series mostly up to 28.7 µM
Method in brief: as §1

ATS95 = experiment: as above; settings: P. falciparum in erythrocytes, SYBR Green DNA, 72 h; series mostly up to 28.7 µM
Method in brief: as §1

C2A = experiment: as above; settings: P. falciparum in erythrocytes, SYBR Green DNA, 72 h; series mostly up to 28.7 µM
Method in brief: as §1

CP185 = experiment: as above; settings: P. falciparum in erythrocytes, SYBR Green DNA, 72 h; series mostly up to 28.7 µM
Method in brief: as §1

CP191 = experiment: as above; settings: P. falciparum in erythrocytes, SYBR Green DNA, 72 h; series mostly up to 28.7 µM
Method in brief: as §1

CP192 = experiment: as above; settings: P. falciparum in erythrocytes, SYBR Green DNA, 72 h; series mostly up to 28.7 µM
Method in brief: as §1

CP194 = experiment: as above; settings: P. falciparum in erythrocytes, SYBR Green DNA, 72 h; series mostly up to 28.7 µM
Method in brief: as §1

CP201 = experiment: as above; settings: P. falciparum in erythrocytes, SYBR Green DNA, 72 h; series mostly up to 28.7 µM
Method in brief: as §1

CP203 = experiment: as above; settings: P. falciparum in erythrocytes, SYBR Green DNA, 72 h; series mostly up to 28.7 µM
Method in brief: as §1

CP211 = experiment: as above; settings: P. falciparum in erythrocytes, SYBR Green DNA, 72 h; series mostly up to 28.7 µM
Method in brief: as §1

CP217 = experiment: as above; settings: P. falciparum in erythrocytes, SYBR Green DNA, 72 h; series mostly up to 28.7 µM
Method in brief: as §1

CP237 = experiment: as above; settings: P. falciparum in erythrocytes, SYBR Green DNA, 72 h; series mostly up to 28.7 µM
Method in brief: as §1

CP238 = experiment: as above; settings: P. falciparum in erythrocytes, SYBR Green DNA, 72 h; series mostly up to 28.7 µM
Method in brief: as §1

CP247 = experiment: as above; settings: P. falciparum in erythrocytes, SYBR Green DNA, 72 h; series mostly up to 28.7 µM
Method in brief: as §1

CP215 = experiment: as above; settings: P. falciparum in erythrocytes, SYBR Green DNA, 72 h; series mostly up to 28.7 µM
Method in brief: as §1

[2] = at 12.8 µM (top of the series), parasite line A
[3] = at 12.8 µM (top of the series), parasite line B
[4] = at 28.7 µM (top of the series), parasite line A
[5] = at 28.7 µM (top of the series), parasite line B

O=C(O)CCC(=O)c1ccc(-c2ccccc2)cc1
inactive: activity, negative = inhibition [1, 2] -3.71% | activity, negative = inhibition [1, 3] 12.2% | Potency (3D7) | Potency (7G8) | Potency (AA1029) | Potency (AS120) | Potency (ATS189) | Potency (ATS95) | Potency (C2A) | Potency (CP185) | Potency (CP191) | Potency (CP192) | Potency (CP194) | Potency (CP201) | Potency (CP203) | Potency (CP211) | Potency (CP217) | Potency (CP237) | Potency (CP238) | Potency (CP247)

CCC(Cc1c(I)cc(I)c(O)c1I)C(=O)O (stereo not given)
inactive: activity, negative = inhibition [1, 4] 0.0242% | activity, negative = inhibition [1, 5] -1.87% | Potency (3D7) | Potency (7G8) | Potency (AA1029) | Potency (AS120) | Potency (ATS189) | Potency (ATS95) | Potency (C2A) | Potency (CP185) | Potency (CP191) | Potency (CP192) | Potency (CP194) | Potency (CP201) | Potency (CP211) | Potency (CP215) | Potency (CP217) | Potency (CP237) | Potency (CP238) | Potency (CP247)

Cc1ncc(C[n+]2csc(CCO)c2C)c(N)n1
inactive: activity, negative = inhibition [1, 2] 5.7% | activity, negative = inhibition [1, 3] 7.59% | Potency (3D7) | Potency (7G8) | Potency (AA1029) | Potency (AS120) | Potency (ATS189) | Potency (ATS95) | Potency (C2A) | Potency (CP185) | Potency (CP191) | Potency (CP192) | Potency (CP194) | Potency (CP201) | Potency (CP203) | Potency (CP211) | Potency (CP217) | Potency (CP237) | Potency (CP238) | Potency (CP247)

c1ccc2c(c1)OCC(CN1CCCCC1)O2 (stereo not given)
inactive: activity, negative = inhibition [1, 4] 4.84% | activity, negative = inhibition [1, 5] 0.843% | Potency (3D7) | Potency (7G8) | Potency (AA1029) | Potency (AS120) | Potency (ATS189) | Potency (ATS95) | Potency (C2A) | Potency (CP185) | Potency (CP191) | Potency (CP192) | Potency (CP194) | Potency (CP201) | Potency (CP203) | Potency (CP211) | Potency (CP215) | Potency (CP217) | Potency (CP238) | Potency (CP247)

CCCCO
inactive: activity, negative = inhibition [1, 4] 5.51% | activity, negative = inhibition [1, 5] 16.3% | Potency (3D7) | Potency (7G8) | Potency (AA1029) | Potency (AS120) | Potency (ATS189) | Potency (ATS95) | Potency (C2A) | Potency (CP185) | Potency (CP191) | Potency (CP192) | Potency (CP194) | Potency (CP201) | Potency (CP203) | Potency (CP211) | Potency (CP217) | Potency (CP237) | Potency (CP238) | Potency (CP247)

O=P(O)(O)OC[C@H](O)CO
inactive: activity, negative = inhibition [1, 4] -1.1% | activity, negative = inhibition [1, 5] 9.77% | Potency (3D7) | Potency (7G8) | Potency (AA1029) | Potency (AS120) | Potency (ATS189) | Potency (ATS95) | Potency (C2A) | Potency (CP185) | Potency (CP191) | Potency (CP192) | Potency (CP194) | Potency (CP201) | Potency (CP203) | Potency (CP211) | Potency (CP217) | Potency (CP237) | Potency (CP238) | Potency (CP247)

COC(=O)CCC[N+](C)(C)C
inactive: activity, negative = inhibition [1, 4] 18.8% | activity, negative = inhibition [1, 5] 3.25% | Potency (3D7) | Potency (7G8) | Potency (AA1029) | Potency (AS120) | Potency (ATS189) | Potency (ATS95) | Potency (C2A) | Potency (CP185) | Potency (CP191) | Potency (CP192) | Potency (CP194) | Potency (CP201) | Potency (CP211) | Potency (CP215) | Potency (CP217) | Potency (CP237) | Potency (CP238) | Potency (CP247)

C[C@H](N)C(=O)N[C@@H](C)P(=O)(O)O
inactive: activity, negative = inhibition [1, 4] 12.4% | activity, negative = inhibition [1, 5] 10.4% | Potency (3D7) | Potency (7G8) | Potency (AA1029) | Potency (AS120) | Potency (ATS189) | Potency (ATS95) | Potency (C2A) | Potency (CP185) | Potency (CP191) | Potency (CP192) | Potency (CP194) | Potency (CP201) | Potency (CP203) | Potency (CP211) | Potency (CP217) | Potency (CP237) | Potency (CP238) | Potency (CP247)

CC12CCC(C1)C(C)(C)C2=O (stereo not given)
inactive: activity, negative = inhibition [1, 4] 8.34% | activity, negative = inhibition [1, 5] 10.9% | Potency (3D7) | Potency (7G8) | Potency (AA1029) | Potency (AS120) | Potency (ATS189) | Potency (ATS95) | Potency (C2A) | Potency (CP185) | Potency (CP191) | Potency (CP192) | Potency (CP194) | Potency (CP201) | Potency (CP211) | Potency (CP215) | Potency (CP217) | Potency (CP237) | Potency (CP238) | Potency (CP247)

CC(CCc1ccc(O)cc1)NCC(O)c1ccc(O)cc1 (stereo not given)
inactive: activity, negative = inhibition [1, 4] 1.25% | activity, negative = inhibition [1, 5] 15.8% | Potency (3D7) | Potency (7G8) | Potency (AA1029) | Potency (AS120) | Potency (ATS189) | Potency (ATS95) | Potency (C2A) | Potency (CP185) | Potency (CP191) | Potency (CP192) | Potency (CP194) | Potency (CP201) | Potency (CP211) | Potency (CP215) | Potency (CP217) | Potency (CP237) | Potency (CP238) | Potency (CP247)

CCCCCCCCCCCC(=O)N(CCO)CCO
inactive: activity, negative = inhibition [1, 4] -3.5% | activity, negative = inhibition [1, 5] 9.6% | Potency (3D7) | Potency (7G8) | Potency (AA1029) | Potency (AS120) | Potency (ATS189) | Potency (ATS95) | Potency (C2A) | Potency (CP185) | Potency (CP191) | Potency (CP192) | Potency (CP194) | Potency (CP201) | Potency (CP211) | Potency (CP215) | Potency (CP217) | Potency (CP237) | Potency (CP238) | Potency (CP247)

CC1=CC(=O)NS(=O)(=O)O1
inactive: activity, negative = inhibition [1, 4] 0.853% | activity, negative = inhibition [1, 5] 6.07% | Potency (3D7) | Potency (7G8) | Potency (AA1029) | Potency (AS120) | Potency (ATS189) | Potency (ATS95) | Potency (C2A) | Potency (CP185) | Potency (CP191) | Potency (CP192) | Potency (CP194) | Potency (CP201) | Potency (CP211) | Potency (CP215) | Potency (CP217) | Potency (CP237) | Potency (CP238) | Potency (CP247)
